Data from PubChem BioAssay (NCATS).
Inconclusive results are not listed. Values without a mark were called inactive. Active and inactive are the calls of the source. Calls come from the whole dose curve; as a rule, active = well fitted activation curve with a large enough effect; inconclusive = small, poorly fitted or top-dose-only effect; inactive = no such curve, though single readings can be large or run the other way.

biological target: Cellular tumor antigen p53 (Homo sapiens) (UniProt P04637); assay: Primary qHTS for small molecule compounds that upregulate eGFP-tagged delta133p53alpha (in N-terminal) cells. (AID 2060322); settings: NCI-H358 eGFP-delta133p53alpha fluorescence, 24 h; activation: hits give high values; note: nearly all actives have a fitted effect of over 75% in size;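 for activation: series mostly up to about 56 µM; 0% = DMSO vehicle and 100% = reference activator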
In short: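 NCI-H358 cells pre-induced 24 h with 10 ng/ml doxycycline for eGFP-delta133p53alpha, plated dox-free and exposed 24 h at 37C to titrated compounds. Fixed, Hoechst-stained; gated GFP peak intensity by laser scanning cytometry, normalized to DMSO (0%) and 57.5 uM 5-azacytidine (100%).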
Potency is the fitted concentration of half-maximal effect.

Cellular tumor antigen p53 (Homo sapiens), sequence (P04637 whole entry, looked up): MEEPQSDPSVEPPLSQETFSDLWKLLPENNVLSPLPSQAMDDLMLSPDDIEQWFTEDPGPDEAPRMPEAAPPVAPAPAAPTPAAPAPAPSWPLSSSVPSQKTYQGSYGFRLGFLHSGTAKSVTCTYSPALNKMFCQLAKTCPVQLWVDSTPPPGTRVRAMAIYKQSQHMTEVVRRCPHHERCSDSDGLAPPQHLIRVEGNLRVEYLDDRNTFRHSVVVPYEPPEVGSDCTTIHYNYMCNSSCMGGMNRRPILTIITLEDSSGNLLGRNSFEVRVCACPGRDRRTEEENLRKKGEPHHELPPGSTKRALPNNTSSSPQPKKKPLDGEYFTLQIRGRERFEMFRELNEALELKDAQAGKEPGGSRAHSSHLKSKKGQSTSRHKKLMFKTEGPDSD

Row | SMILES | activation [%] | Potency
1 | Cc1c(N(C)CS(=O)(=O)O)c(=O)n(-c2ccccc2)n1C | -7.34 | 
2 | CC(=O)OCC(=O)[C@@]1(O)[C@H](OC(C)=O)C[C@H]2[C@@H]3CCC4=CC(=O)C=C[C@]4(C)[C@@]3(F)[C@@H](O)C[C@@]21C | 4.18 | 
3 | Nc1ccc(C(=O)Oc2ccccc2)c(O)c1 | -3.35 | 
4 | O=C(Oc1ccccc1C(=O)O)c1ccccc1O | -5.02 | 
5 | COC(=O)C1=C(C)NC(C)=C(C(=O)OCC(C)=O)C1c1ccccc1[N+](=O)[O-] (stereo not given) | 1.69 | 
6 | Cc1[nH]cnc1CN1CCc2c(c3ccccc3n2C)C1=O | -13.4 | 
7 | COc1ccc(S(=O)(=O)Nc2nnc(CC(C)C)s2)cc1 | -11.7 | 
8 | Nc1nc(Cl)nc2c1ncn2[C@@H]1O[C@H](CO)[C@@H](O)[C@H]1F | -22.8 | 
9 | CN1CCN(CCCN2c3ccccc3Sc3ccc(S(=O)(=O)N(C)C)cc32)CC1 | 6.69 | 
10 | O=C(O)c1ccc(-c2cc3cccnc3c(-c3ccc4nonc4c3)n2)cc1 | 3.89 | 
11 | CCCOC(=O)c1ccc(N)cc1 | 0 | 
12 | CO[C@H]1C=CC=C(C)C(=O)NC2=CC(=O)C(NCCN(C)C)=C(C[C@@H](C)C[C@H](OC)[C@@H](O)[C@@H](C)C=C(C)[C@@H]1OC(N)=O)C2=O | 14.6 | 
13 | C[C@@H](O)[C@H](N)C(=O)O | -18.4 | 
14 | COc1ccc2cc(C=O)ccc2c1 | -1.69 | 
15 | CCOC(=O)N1CCN([N+]([O-])=NOc2ccc([N+](=O)[O-])cc2[N+](=O)[O-])CC1 | 8.17 | 
16 | COc1cc(C=C2CCC/C(=C\c3ccc(O)c(OC)c3)C2=O)ccc1O |  | 19.5 µM (active)
17 | CCCCCCCCCCCCCCCC(=O)OC(C)C | -15.3 | 
18 | O=C(Nc1ccccc1)Nc1ccc(-c2ccc(C(=O)[C@H]3CCC[C@H]3C(=O)O)cc2)cc1 | -3.35 | 
19 | CN1CCN(N)CC1 | 0.837 | 
20 | Nc1c2ccccc2nc2ccccc12 | -7.34 | 

Row | SMILES | activation [%] | Potency
21 | COc1ccc(/C(C)=C/C(=O)O)c(OC)c1 | -10.7 | 
22 | CC(=O)O[C@@H]1CC2C3CCc4cc(OC(=O)c5ccccc5)ccc4C3CCC2(C)[C@H]1OC(C)=O (stereo not given in full) | 6.21 | 
23 | CCc1cc(Cl)c(OC)c(C(=O)NC[C@@H]2CCCN2CC)c1O | 13.4 | 
24 | NC1CCN(c2nc3c(cc2F)c(=O)c(C(=O)O)cn3-c2ccc(F)cc2F)C1 (stereo not given) | 11.9 | 
25 | C[C@@H]1[C@H](O)[C@@H](C)C=CC=CC=CC=CC=CC=CC=C[C@H](O[C@@H]2O[C@H](C)[C@H](O)[C@H](N)[C@@H]2O)C[C@@H]2O[C@](O)(C[C@@H](O)C[C@@H](O)[C@H](O)CC[C@@H](O)C[C@@H](O)CC(=O)O[C@H]1C)C[C@H](O)[C@@H]2C(=O)O | -1.15 | 
26 | Cc1cc(C)cc(OCC2CNC(=O)O2)c1 (stereo not given) | -11.9 | 
27 | C[C@H](NCc1ccc2c(c1)nc(NC(=O)c1ccc(-c3cn[nH]c3)s1)n2CCc1ccccc1)C(C)(C)C |  | 6.11 µM (active)
28 | O=C1CCCc2c(O)cccc21 | -14.1 | 
29 | O=C(Nc1cccc2c(=O)cc(-c3nn[nH]n3)oc12)c1ccc(OCCCCc2ccccc2)cc1 | -4.79 | 
30 | COc1c(C)c2c(c(O)c1CC=C(C)CCC(=O)OCCN1CCOCC1)C(=O)OC2 | 13.4 | 
31 | CC(=O)Nc1ncc([N+](=O)[O-])s1 | -1.69 | 
32 | Cc1nc2ccccc2n1Cc1ccc(Cl)cc1 | -11.7 | 
33 | COc1ccc2cc1Oc1cc3c(cc1OC)CC[N+](C)(C)[C@H]3Cc1ccc(cc1)Oc1c(OC)c(OC)cc3c1[C@@H](C2)[N+](C)(C)CC3 | 13 | 
34 | CN1CCC[C@@H]1CCO[C@](C)(c1ccccc1)c1ccc(Cl)cc1 | 26.6 | 
35 | CN1CCCC(CC2c3ccccc3Sc3ccccc32)C1 (stereo not given) | 14.2 | 
36 | COc1cc(C(C)C)c(Oc2cnc(N)nc2N)cc1I | 3.67 | 
37 | Nc1nc(F)nc2c1ncn2[C@@H]1O[C@H](COP(=O)(O)O)[C@@H](O)[C@H]1O | -4.99 | 
38 | CC(C)=CCC[C@@](C)(O)[C@H]1CC=C(C)CC1 | 18.6 | 
39 | C[N+]1(C)[C@@H]2CC(OC(=O)[C@H](CO)c3ccccc3)C[C@H]1[C@H]1O[C@@H]12 (stereo not given in full) | 14 | 
40 | Cc1[nH]c(C=C2C(=O)Nc3ccc(S(=O)(=O)N(C)c4cccc(Cl)c4)cc32)c(C)c1C(=O)N1CCN(C)CC1 |  | 6.11 µM (active)
